# From PubChem BioAssay AID1053118 (Broad Institute, 2014)
# Potency and affinity values are given separately. Activity calls are given as the source filed them.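 Rule for the calls: active = fitted half-maximal concentration for ATP signal loss at most twice the top valid dose; inconclusive = flat curve between -70 and -30%, or an invalid fit; inactive = flat within ±30%, wrong direction, or potency past limit.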
# Assay: viability loss in HepG2 hepatoma cells – cell-based, cherry-picks, set 5, cytotoxicity control, dose response (AID 1053118)
# Conditions: ATP luminescence, 72 h; series mostly up to 26 µM
row,Compound,outcome
1,O=C(NCCS(=O)(=O)N1CCN(c2ccc(F)cc2)CC1)c1ccc(Br)o1,inactive
2,C[C@H](CO)N1C[C@H](C)[C@H](CN(C)Cc2ccccc2)Oc2ncc(-c3ccccc3)cc2C1=O,inactive
3,C[C@H]1CN([C@@H](C)CO)C(=O)c2cccc(NC(=O)Nc3ccc(C(F)(F)F)cc3)c2O[C@H]1CN(C)C(=O)Nc1cccc2ccccc12,inactive
4,COc1cccc(S(=O)(=O)N2CC[C@@H]3[C@H]2c2cc(-c4ccc(C#N)cc4)ccc2N[C@@H]3CO)c1,inactive
5,COc1ccccc1CNc1nc(NCc2cnc(C)cn2)c2sccc2n1,inactive
6,Cc1ccc(C(O)c2ncc(-c3cccc4ccccc34)[nH]2)cc1F (centres undefined),inactive
7,CCOc1ccccc1NC(=O)c1c(NC(=O)CCC(=O)O)sc2c1CCCCC2,inactive
8,COc1ccc(Cl)cc1NC(=O)CSc1nc(Nc2ccccc2)nc(N2CCOCC2)n1,inactive
9,O=C(CCNS(=O)(=O)c1cccc2nonc12)NC1CCCc2ccccc21 (centres undefined),inactive
10,CO[C@H]1CN(C)C(=O)c2cc(NC(=O)Nc3cc(Cl)cc(Cl)c3)ccc2OC[C@H](C)NC[C@@H]1C,inactive
11,Cc1ccc(S(=O)(=O)N2CC[C@H]3[C@H](CO)Nc4ccc(-c5cccc(C(=O)N(C)C)c5)cc4[C@H]32)cc1,inactive
12,CCOC(=O)C1=C(C)Nc2nc3ccccc3n2C1c1ccncc1 (centres undefined),inactive
13,C[C@H]1CN([C@@H](C)CO)C(=O)c2cc(NC(=O)CCCN(C)C)ccc2O[C@@H]1CN(C)Cc1ccc(-c2ccccc2)cc1,inactive
14,C[C@@H]1CN([C@@H](C)CO)C(=O)c2cc(-c3ccccc3)cnc2O[C@@H]1CN(C)C(=O)c1cccc(F)c1,inactive
